Results filed as inconclusive are left out. Where a call stands in place of a potency, no number is given. Activity calls are given as the source filed them. Unless noted, the call rests on the fitted dose curve; in most records, active means well fitted inhibition curve with a large enough effect; inconclusive means small, poorly fitted or top-dose-only effect; inactive means no such curve, though single readings can be large or run the other way.

A short description of the first test: Immunotoxin (SS1P) sensitization/mitigation study. Vehicle arm (DMEM) (AID 1159513; call rule not given here; further: potency means the concentration at half of the fitted maximal effect). The following applies: cell viability with vehicle (DMEM); series mostly up to 46.1 µM.
For the molecule `CNC(=O)c1ccccc1Sc1ccc2c(/C=C/c3ccccn3)n[nH]c2c1`, the Potency is 1.05 µM (active).

With `Nc1nc(Cl)nc2c1ncn2[C@H]1C[C@H](O)[C@@H](CO)O1`, the Potency is 48.1 µM (active).

For `N#Cc1ccc(C(c2ccc(C#N)cc2)n2cncn2)cc1`, the Potency entry is “inactive”.

On to `Cc1ccc(Nc2nccc(N(C)c3ccc4c(C)n(C)nc4c3)n2)cc1S(N)(=O)=O`, for which the Potency is 20.9 µM (active).

A further test is described as follows: qHTS assay for measurement of the activity of small molecule inhibitors on Zika virus induced Caspase-3 activity in human iPSC derived neural progenitor cells (hNPCs) (AID 1224857). Further: nearly all actives have a fitted effect of over 65% in size. The following applies: hNPCs ZIKV-induced caspase-3/7, Caspase-Glo luminescence, 6 h; series mostly up to 45.7 µM. Put shortly: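 Percent inhibition of virus-induced caspase-3/7 luminescence (Caspase-Glo), scaled between uninfected cells and Zika-infected cells. hNPCs received compound 1 hr before ZIKV at 2 FFU/cell, with 6 hours infection at 37 C.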
On to `CCN(CC)CCc1c[nH]c2ccccc12`, for which the outcome was inactive.

Take `C[C@]12CC[C@@H]3c4ccc(OC(=O)N(CCCl)CCCl)cc4CC[C@H]3[C@@H]1CC[C@@H]2OP(=O)(O)O`: the molecule was called inactive.

For the molecule `CCN(CC)C(=O)[C@@H]1C=C2c3cccc4[nH]cc(c34)C[C@H]2N(C)C1`, the call was inactive.

`CCN[C@H](C)Cc1cccc(C(F)(F)F)c1`: the molecule was called inactive.

`C[C@](O)(CS(=O)(=O)c1ccc(F)cc1)C(=O)Nc1ccc(C#N)c(C(F)(F)F)c1`: the molecule was called inactive.

`CN1CC[C@]23c4c5ccc(O)c4O[C@H]2[C@@H](O)C=C[C@H]3[C@H]1C5`: the molecule was called inactive.

In the case of `C[C@H]1[C@@H]2Cc3ccc(O)cc3[C@@]1(C)CCN2C`, the outcome was inactive.

For the origin of these results see PubChem BioAssay (NCATS).
